TDP1 cell CPT – qHTS for Inhibitors of human tyrosyl-DNA phosphodiesterase 1 (TDP1): qHTS in cells in presence of CPT; chicken DT40 Tdp1-/-;hTDP1 cells + 20 nM CPT, ATP luminescence, 48 h; Potency, µM (highest dose often 46.2 µM), usual class: inhibitors; 420,000 tested, 12% active; AID 686979, 2013; note: nearly all actives have a fitted effect of over 55% in size
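Chicken DT40 Tdp1-/- cells complemented with human TDP1, 400 cells/well, exposed to compounds plus 20 nM camptothecin for at least 48 h at 37 C; viability read as ATP content by CellTiter-Glo luminescence.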
IL-1B inflam inh – qHTS for Inhibitors of Inflammasome Signaling: IL-1-beta AlphaLISA Primary Screen. 360,000 tested, 4.7% active. THP-1 LPS/ATP IL-1B secretion, AlphaLISA, 16 h; hits give low values. activity change, % at 57.5 µM. AID 743279, 2014; in the data active = activity change below about -50%; inconclusive = mostly about -30% to -49%
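THP-1 cells pretreated 1 hr with compounds (up to 57.5 uM final), then stimulated with LPS (250 ng/mL final) plus ATP (1.25 mM final); secreted IL-1B measured by AlphaLISA after 16 hr, decreased signal indicating inhibition.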
DT40 TDP1 no CPT – qHTS for Inhibitors of human tyrosyl-DNA phosphodiesterase 1 (TDP1): qHTS in cells in absence of CPT; DT40 Tdp1-/- hTDP1 cells, no CPT, ATP luminescence, 48 h; AID 686978, 2013; Potency, µM (doses to about 46.2 µM), hits mostly inhibitors; 420,000 tested, 15% active; note: nearly all actives have a fitted effect of over 55% in size
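Chicken DT40 Tdp1-/- cells complemented with human TDP1, screened without camptothecin (DMSO vehicle only), 400 cells/well. Compounds pin-transferred, cells incubated at 37 °C for at least 48 hr. Growth read as ATP-dependent luminescence (CellTiter-Glo, 30 min at RT).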
HT1080-NT tox – qHTS for induction of synthetic lethality in tumor cells producing 2HG: qHTS for the HT-1080-NT fibrosarcoma cell line. HT-1080-NT fibrosarcoma viability, CellTiter-Glo ATP luminescence, 48 h. Potency, µM (top dose mostly 46.1 µM), usual class: cytotoxic. 360,000 tested, 1.6% active. AID 686970, 2013;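 note: NT is the 2HG producing partner of a matched IDH1 knockdown line; nearly all actives have a fitted effect of over 55% in size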
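Toxicity toward the 2HG-producing NT line was scored as %Activity, normalised to DMSO and no-cell wells, from CellTiter-Glo luminescence after 48 hours' treatment.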
HT1080 IDH1KD tx – qHTS for induction of synthetic lethality in tumor cells producing 2HG: qHTS for the HT-1080-IDH1KD cell line; Potency, µM (titrated, usually from 46.1 µM), usual class: cytotoxic; HT-1080 IDH1 knockdown viability, ATP luminescence, 48 h; 360,000 tested, 2% active
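HT-1080-IDH1KD cells (IDH1 knocked down), 750/well in RPMI with 5% FBS, treated with compound 48 h at 37 degrees C. Viability by CellTiter-Glo luminescence, normalised to DMSO and no-cell wells; concentration-response curves classed.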
Of the large screens only hits and unclear results are named; the others gave an inactive call. An excerpt weighted towards active compounds, which were near 19% of everything screened. Unless noted, calls come from the whole dose curve; as a rule, active = well fitted curve in the direction sought with a large enough effect; inconclusive = small, poorly fitted or top-dose-only effect, or another doubt; inactive = no such curve, though single readings can be large; an effect the other way counts as inactive or inconclusive.

CCOC(=O)c1c(C=O)c2ccccc2n1Cc1ccccc1F	DT40 TDP1 no CPT inconclusive, HT1080 IDH1KD tx inconclusive
Cc1ccccc1Cn1cnc2c(oc3ccccc32)c1=O	TDP1 cell CPT inconclusive, DT40 TDP1 no CPT inconclusive
Cn1c(=O)oc2cc(S(=O)(=O)N3CCC(C(=O)N4CCN(c5ccc(F)cc5)CC4)CC3)ccc21	TDP1 cell CPT 25.9µM, DT40 TDP1 no CPT 9.2µM
CCN(c1cccc(C)c1)S(=O)(=O)c1ccc2c(c1)oc(=O)n2C	DT40 TDP1 no CPT inconclusive, HT1080 IDH1KD tx inconclusive
COc1cc2c(c(OC)c1OC)-c1ccc(OC)c(=O)cc1[C@H](NC(C)=O)CC2	TDP1 cell CPT 0.094µM, DT40 TDP1 no CPT 0.06µM (no result: IL-1B inflam inh, HT1080-NT tox, HT1080 IDH1KD tx)
Cc1ccccc1NC(=O)c1cc(-c2ccccc2)n(CCCN2CCOCC2)c1C	none
CC(=O)OCC(=O)C1CCC2C3CC=C4CC(O)CC[C@@]4(C)C3CC[C@]12C (some centres undefined)	none (no result: IL-1B inflam inh, HT1080-NT tox, HT1080 IDH1KD tx)
Cc1ccc(Cl)cc1NC(=O)Cn1c(=O)oc2cc(S(=O)(=O)N3CCCCCC3)ccc21	TDP1 cell CPT 14.6µM, DT40 TDP1 no CPT 16.4µM (no result: IL-1B inflam inh, HT1080-NT tox, HT1080 IDH1KD tx)
O=c1[nH]c(=S)[nH]c(O)c1N=Nc1ccc(S(=O)(=O)N2CCc3ccccc32)cc1	none
CC(=O)NC(Cc1ccc(N(CCCl)CCCl)cc1)C(=O)NC(CC(C)C)C(=O)O (centres undefined)	TDP1 cell CPT inconclusive, DT40 TDP1 no CPT 14.6µM
O=C(O)[C@@H]1C[C@H]2C[C@@H](CP(=O)(O)O)CC[C@H]2CN1	none (no result: IL-1B inflam inh, HT1080-NT tox, HT1080 IDH1KD tx)
COc1ccc(-n2cnc3cc(C(=O)N4CCC5(CC4)OCCO5)ccc32)cc1	TDP1 cell CPT 8.2µM, DT40 TDP1 no CPT 2.6µM, HT1080-NT tox inconclusive, HT1080 IDH1KD tx 16µM
C=Cn1ccnc1P(O)(=S)c1nc(C)c(CCOC(C)=O)s1 (centres undefined)	none
O=S1(=O)N(Cc2ccccc2Cl)CCCN1Cc1ccccc1Cl	TDP1 cell CPT 16µM, DT40 TDP1 no CPT inconclusive (no result: IL-1B inflam inh, HT1080-NT tox, HT1080 IDH1KD tx)
CCCN1CCO[C@@H]2c3cc(O)ccc3OC[C@@H]21	none (no result: IL-1B inflam inh, HT1080-NT tox, HT1080 IDH1KD tx)
O=C1/C(=C\c2cc3c(cc2Br)OCO3)N2CCC1CC2	DT40 TDP1 no CPT inconclusive, HT1080-NT tox inconclusive
Cc1ccc2c(c1)C=CC(C#N)N2C(=O)Oc1ccccc1 (centres undefined)	TDP1 cell CPT 18µM, IL-1B inflam inh inconclusive, DT40 TDP1 no CPT 16µM
O=C1NC(=O)N(c2cccc(Cl)c2)C(=O)/C1=C\c1ccc(Sc2nc3ccccc3[nH]2)o1	TDP1 cell CPT inconclusive, DT40 TDP1 no CPT inconclusive
CC[C@H]1CN(C)CCc2c([nH]c3ccccc23)C(=O)C[C@@H]1/C(=C\OC)C(=O)OC	TDP1 cell CPT 29µM
CC(=O)OC1C2C(OC(=O)Cc3ccccc3)C(C)CC2(OC(C)=O)C(=O)/C(C)=C/C2C(CC[C@@]13CO3)C2(C)C (some centres undefined)	none (no result: IL-1B inflam inh, HT1080-NT tox, HT1080 IDH1KD tx)
CCC(C)N1CCN(C(=O)Cc2ccccc2)CC1 (centres undefined)	none
Cn1c(=O)oc2cc(S(=O)(=O)N3CCCc4ccccc43)ccc21	TDP1 cell CPT 4.11µM, DT40 TDP1 no CPT 5.8µM, HT1080-NT tox 6.51µM, HT1080 IDH1KD tx 8.2µM
COP(=O)(OC)c1nc(-c2ccc([N+](=O)[O-])cc2)oc1N1CCCCC1	TDP1 cell CPT inconclusive, DT40 TDP1 no CPT 21µM
C[C@H](NC(=O)CCC(=O)N1C[C@H]2C[C@H](C1)c1cccc(=O)n1C2)c1ccccc1	none
CC(C)Oc1ccc(C(=O)Nc2ccc3c(c2)CCCN3C(=O)c2cccs2)cc1	TDP1 cell CPT 11.6µM, DT40 TDP1 no CPT 6.51µM (no result: IL-1B inflam inh, HT1080-NT tox, HT1080 IDH1KD tx)
COc1ccccc1-c1nc2c(c(SCc3cccc(Cl)c3)n1)Cc1c(CO)cnc(C)c1O2	TDP1 cell CPT 9.2µM, DT40 TDP1 no CPT 18.4µM (no result: IL-1B inflam inh, HT1080-NT tox, HT1080 IDH1KD tx)
NC1=NC(c2cccnc2)n2c(nc3ccccc32)N1 (centres undefined)	none
C=C1C/C(=C/C)C(=O)O[C@@H]2CCN3CC=C(COC(=O)[C@]1(C)O)[C@@H]23	none (no result: IL-1B inflam inh, HT1080-NT tox, HT1080 IDH1KD tx)
